From PubChem BioAssay
Rows were chosen to be rich in hits. Some 2.4% of all compounds tested hit in one or more screens of this group.
eIF4H FP inh = inhibitors of RNA binding by human eIF4H; inhibition, % at 35 µM; eIF4H fluorescence polarization binding assay; hit rate 0.94% among 290,000; Q15056;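 further: calls also rest on retests at 20 µM and on dose response follow-up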
PABP polyA inh = blocks human PABP binding to poly(A) RNA. P11940. fluorescence polarization. inhibition, % at 35 µM. hit rate 1% among 290,000. AID 2014;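 further: calls also rest on retests at 20 µM and on dose response follow-up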
MLLE-PAM2 inh = blocks PAM2 peptide binding to the PABP1 MLLE domain. P11940. hit rate 0.36% among 360,000. GST-MLLE / FITC-PAM2 fluorescence polarization. AID 588489. inhibition, % at 20 µM; in the data active means inhibition above about 35%, passing the limit was not always enough
eIF4E 4G PPI = blocks eIF4E binding to eIF4G. P63073+Q04637. TR-FRET eIF4E-eIF4GI(517-606) binding, 2 h. inhibition, % at 21.7 µM. hit rate 0.37% among 220,000;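 active means inhibition above about 30%, limit read from the data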
M18AAP inhibitor = blocks P. falciparum M18 aspartyl aminopeptidase. recombinant PfM18AAP, H-Glu-NHMec fluorogenic cleavage. inhibition, % at 7.35 µM. hit rate 1.2% among 290,000;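 active means inhibition above the campaign mean inhibition over all tested compounds plus 3 SD, cut at about 28% in these data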
PERK inhibitor = human PERK inhibition, primary cell-based screen; Q9NZJ5; CHO PERK-DD fusion, SEAP luminescence translation reporter; inhibition, % at 5.6 µM; hit rate 0.17% among 220,000;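 active means inhibition above the mean inhibition of all tested compounds plus 3 SD, set separately per screening campaign, cut at about 2.9% in these data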;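 further: PERK kinase domain activated by AP20187 dimerizer at 100 nM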
Hits are given with their value; 0 = inactive; ? = inconclusive; - = no result given; + = active, no number. Unless noted, how the calls were made is not given here.

SMILES	eIF4H FP inh	PABP polyA inh	MLLE-PAM2 inh	eIF4E 4G PPI	M18AAP inhibitor	PERK inhibitor
Cc1ccc(OCCC(=O)O)cc1	?	23	0	0	0	0
Cc1c(C(=O)N2CCCCC2)c(S(=O)(=O)N2c3ccccc3CC2C)c(C)n1C (stereo unspecified)	0	0	0	-	0	-
Cn1nc(N)c2c(-c3ccc(Cl)cc3)c(C#N)c(N)nc21	0	0	0	0	0	0
O=C(O)c1ccc2c(c1)-c1cc(C(=O)O)ccc1S2(=O)=O	-	-	0	-	0	-
Cc1nc2nc(C)c(NS(=O)(=O)c3ccc(Cl)cc3)c(=O)n2[nH]1	0	0	0	-	0	-
CCCc1nc2c(C)cc(Br)cn2c1Cc1ccccc1	-	-	0	-	-	-
COc1ccc(S(=O)(=O)N(CC(=O)NC2CC2)Cc2ccccc2)cc1	0	0	0	-	0	-
Cc1ccc(C(=O)O/N=C\c2ccc(N3CCOCC3)c([N+](=O)[O-])c2)cc1	0	0	0	0	0	0
CC(Nc1cc(N2CCN(S(=O)(=O)N(C)C)CC2)ccc1[N+](=O)[O-])c1ccccc1 (stereo unspecified)	77	+	0	0	0	0
COC(=O)C1=NN(c2ccc(OC)cc2)C2C(=O)N(c3ccccc3OC)C(=O)C12 (stereo unspecified)	0	0	0	39.5	0	0
COc1ccccc1/C=C/C(=O)Nc1cccc(S(=O)(=O)NC2=NCCCCC2)c1	0	0	0	0	0	0
CC(=O)c1ccc(NC(=O)C(C)OC(=O)COc2ccc(C#N)cc2)cc1 (stereo unspecified)	+	120	0	0	0	0
O=C(Nc1cccc(C(F)(F)F)c1)c1ccc2nc(-c3ccco3)c(-c3ccco3)nc2c1	75	31	0	0	0	0
COc1cc(NC(=S)Nc2cccc(Cl)c2Cl)c(OC)cc1Cl	0	0	0	0	29	0
CC(=O)c1ccc(OCC(=O)OCc2cc(-c3ccco3)on2)cc1	-	-	0	-	-	-
COCc1cc(CN2CCCC(C(=O)Nc3cccc(-n4cnnn4)c3)C2)ccc1OC (stereo unspecified)	0	0	0	-	0	-
CCOc1ccccc1/C=N/n1c(COc2ccccc2)n[nH]c1=S	0	0	0	-	31	-
CCOc1ccc(C(=O)NCC(c2cccs2)N(C)C)cc1OCC (stereo unspecified)	86.6	0	0	0	0	0
O=C(CCCN1C(=O)c2ccccc2C1=O)N1CCc2ccccc2C1	0	0	0	0	0	0
Nc1nc(N)c(N=Nc2ccccc2)c(=O)[nH]1	-	-	0	-	-	-
COc1ccc(C(=O)N2CCN(S(=O)(=O)c3ccc(C)cc3)CC2)cc1S(=O)(=O)N1CCOCC1	0	0	0	62	0	0
O=C(O)CCC(=O)Nc1sc2c(c1C(=O)Nc1cccc3ccccc13)CCCCC2	58	1.4	0	0	30	0
Cc1ccc(C(=O)CNc2cccc([N+](=O)[O-])c2)cc1	0	0	41.2	0	0	0
COc1ccccc1NC(=O)c1c(NC(=O)CCC(=O)O)sc2c1CCCCC2	0	0	0	0	0	0
O=C(COC(=O)c1cc2c(s1)CCC2)Nc1ccc(F)cc1	96.6	35.0	0	0	0	0
SMILES	eIF4H FP inh	PABP polyA inh	MLLE-PAM2 inh	eIF4E 4G PPI	M18AAP inhibitor	PERK inhibitor
Cc1sc2ncnc(SCC(=O)NC(=O)NCc3ccco3)c2c1C	82	47	0	0	0	0
O=C(COC(=O)/C=C/c1cccc(F)c1)NCc1ccc2c(c1)OCO2	-	-	0	-	-	-
CCOC(=O)c1c(S(=O)(=O)Nc2ccccc2OCC)c(C)n(C)c1C	0	0	0	-	0	-
CCNC(=S)NNC(=S)NCc1ccccc1	0	0	0	0	32	0
Cc1cc(/C=C\c2nc(O)c([N+](=O)[O-])c(=O)[nH]2)c(C)n1-c1ccccc1	62	0	0	0	0	0
COc1ccc(N2CCN(C(=O)CNC(=O)c3ccco3)CC2)cc1	0	0	0	-	0	-
COc1cccc(NC(=O)CCC(=O)Nc2cc(OC)c(NC(=O)c3cccs3)cc2OC)c1	0	0	0	-	0	-
Cc1cccc(C(=O)NC(=S)NNC(=O)c2ccc(Cl)cc2)c1	0	0	0	0	0	0
C=CCNC(=S)N/N=C(\C)c1ccc(OC)cc1	0	0	0	0	0	0
Cc1c(-c2ccc(F)cc2)nc(N)c(C#N)c1-c1cccnc1	0	0	0	0	0	0
COc1ccccc1N/N=C/c1ccc2c(c1)OCO2	0	0	0	0	30.9	0
O=C(O)C1=NN(c2ccccc2)C(=O)C1	0	0	0	0	0	0
Cc1c(NC(=S)NC(=O)c2ccc(-c3ccc(Cl)cc3)o2)cccc1C(=O)O	0	0	0	0	0	0
C#CCOCCOCCOCCNc1nc(N2CCOCC2)nc(N2CCN(C(=O)[C@H](CCCCN)n3cc([C@@H](N)CO)nn3)CC2)n1	0	0	0	0	0	0
CC1CCN(C(=O)c2ccc(C(=O)N3CCC(C)CC3)cc2)CC1	-	-	-	-	0	0
Oc1ccc(C(=S)N2CCCCCC2)cc1	0	0	37	0	0	0
CCCCN1C(=O)c2ccc(C(=O)NCc3ccco3)cc2C1=O	0	0	0	-	0	-
CCOc1cccc(=O)c2c(C)n(Cc3ccco3)c(C)c12	94.8	89.2	0	0	0	0
CCCCn1c(N)c(N(CCOC)C(=O)COC(=O)CCOc2ccc(C)cc2)c(=O)[nH]c1=O	-	-	0	-	-	-
O=C(CN1c2ccccc2S(=O)(=O)c2ccccc21)NCc1ccc(F)cc1	0	0	0	-	0	-
COc1ccc(Br)cc1C1CC(=O)N2CN(C)CSC2=C1C#N (stereo unspecified)	0	0	0	0	0	0
COc1cc([N+](=O)[O-])cc2sc(NC(=O)C(C)(C)C)nc12	0	0	0	0	0	3.5
COc1ccc(-c2ccc(=O)[nH]n2)cc1	0	0	0	0	0	0
COC(=O)C1=C(O)/C(=C\c2ccc(OCC(=O)Nc3ccccc3OC)cc2)N=C1C	0	0	0	-	0	-
CSCC(C)N1CCC(Oc2cccc(C(=O)NCc3ccccn3)c2)CC1 (stereo unspecified)	0	0	43	-	0	-
SMILES	eIF4H FP inh	PABP polyA inh	MLLE-PAM2 inh	eIF4E 4G PPI	M18AAP inhibitor	PERK inhibitor
COc1ccc(NC(=O)c2ccccc2)c([N+](=O)[O-])c1	?	1.5	0	0	0	0
COc1ccc(/C=C(/CC(=O)NCc2ccc(Cl)cc2)c2nc3ccccc3s2)cc1	+	0	0	0	0	0
CCOc1ccc(CCNC(=O)CS(=O)Cc2nc(-c3ccccc3C)oc2C)cc1OCC (stereo unspecified)	0	0	0	-	0	-
Oc1ccccc1/C=N/n1c(COc2ccccc2)n[nH]c1=S	0	0	0	-	28	-
O=C(CCN1C(=O)/C(=C\C=C\c2ccccc2)SC1=S)Nc1ccc(C(=O)O)cc1	68	49	0	-	0	-
FC(F)(F)c1cccc(NC(=S)Nc2cccc(NC(=S)Nc3cccc(C(F)(F)F)c3)n2)c1	0	0	47	0	0	0
